Measured values as given in PubChem BioAssay (Tox21).
Results filed as inconclusive are left out. A call without a number means that no potency is given here. Activity calls are given as the source filed them. Calls come from the whole dose curve; as a rule, active = well fitted cell-killing curve with a large enough effect in the repeat runs; inconclusive = weak or mixed curves, or effect the other way; inactive = flat fitted curve, though single readings scatter.

Test: cAMP Responsive Elements (CRE) small molecule antagonists, cell-based qHTS assay: qHTS cell viability counter screen (AID 2060913); note: nearly all actives have a fitted effect of over 40% in size
Conditions: CRE-bla HEK293T viability, CellTiter-Glo luminescence, 5 h; series mostly up to 92.4 µM
In short: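 HEK293T CRE-bla, 2,000 cells/well, 18 h preincubation; cpd in DMSO + NKH477 0.25 uM final, 3 h 37 C/5% CO2; LiveBLAzer 2 h RT, then CellTiter-Glo 30 min RT, luminescence.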
Potency is the fitted concentration of half-maximal effect.

Question: Which Potency does the source give for CCCCCN=C(N)N/N=C/c1c[nH]c2ccc(OC)cc12 here?
Answer: 29.8 µM (active)

Question: For CC1=C2[C@H](/C=C(\C)C(=O)O)CC[C@@H](C)[C@H]2CC1, which Potency is on record?
Answer: inactive

Question: For O=C(O)c1cccc(O)c1, which Potency is on record?
Answer: inactive

Question: Which Potency does the source give for O=C(Cl)c1cc(Cl)cc(Cl)c1 here?
Answer: inactive

Question: For CC(C)(c1cc(Br)c(OCCO)c(Br)c1)c1cc(Br)c(OCCO)c(Br)c1, which Potency is on record?
Answer: inactive

Question: Which Potency does the source give for CC1(C)CO[C@@H](CC(=O)O)CN1 here?
Answer: inactive

Question: For CCNc1ccccc1, which Potency is on record?
Answer: inactive

Question: For COc1ccccc1/C=C/C=O, which Potency is on record?
Answer: inactive

Question: With COc1ccc(C(C)=O)cc1 as the molecule, how does the Potency read?
Answer: inactive

Question: With CCCCCCOc1cc(C)c(O)c(C)c1C as the molecule, how does the Potency read?
Answer: 55.1 µM (active)

Question: Which Potency does the source give for Cc1ccc(C=O)cc1C here?
Answer: inactive

Question: Which Potency does the source give for CCCOCCC here?
Answer: inactive

Question: Which Potency does the source give for COc1cccc2c1C(=O)c1c(O)c3c(c(O)c1C2=O)C[C@@](O)(C(C)=O)C[C@@H]3O[C@H]1C[C@H](N)[C@H](O)[C@H](C)O1 here?
Answer: inactive

Question: With CCOc1cc([N+](=O)[O-])c(OCC)cc1N1CCOCC1 as the molecule, how does the Potency read?
Answer: inactive

Question: For CC(=O)CCc1ccccc1, which Potency is on record?
Answer: inactive

Question: For Clc1ccc(Sc2cc(Cl)c(Cl)cc2Cl)cc1, which Potency is on record?
Answer: inactive

Question: Which Potency does the source give for N=C(N=C(N)N)N1CCOCC1 here?
Answer: inactive

Question: For C=CC(=O)NC(C)C, which Potency is on record?
Answer: inactive

Question: Which Potency does the source give for CN(C/C=C/c1ccccc1)Cc1cccc2ccccc12 here?
Answer: 29.8 µM (active)

Question: For CCS(=O)(=O)c1ccc(OC)c(C(=O)OC)c1, which Potency is on record?
Answer: inactive

Question: For CC(=O)C1C(=O)C=C(C)OC1=O (centres undefined), which Potency is on record?
Answer: inactive

Question: For NCCC(O)(P(=O)(O)O)P(=O)(O)O, which Potency is on record?
Answer: inactive

Question: For CN(Cc1ccc(C(C)(C)C)cc1)Cc1cccc2ccccc12, which Potency is on record?
Answer: inactive

Question: With Cc1ccc(S(=O)(=O)C(I)I)cc1 as the molecule, how does the Potency read?
Answer: 61.1 µM (active)
